Here are results for 19 molecules from the supplement of paper PMC12808144.

Unmarked numbers belong to inactive results.

In one test the test system is Mel-DCC-11. In words: cell viability relative to DMSO control (fraction of DMSO control); higher = less cytotoxic, active = 0.5 or less. Conditions: 1 µM; 120 h. Summed up:
(§1)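 Cells in 40 µl per well went into 384-well plates pre-spotted acoustically with a TargetMol library of 315 approved anti-cancer drugs, each at 1 µM in duplicate, for 120 h. Seeding was 2500/well for NHEM-hTERT immortalized melanocytes and 1500/well for patient-derived Mel-DCC-11 and its resistant subline Mel-DCC-11-R, which was run alone and with 8 µM of its selecting drug. Luminescence was read with ATPlite 1step. Viability was normalised to vehicle-treated controls and averaged over duplicates.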

For another test, the system named is NHEM-hTERT. The description is as above. As to conditions: 1 µM; 120 h. Summed up: as §1
For a further test, the system named is Mel-DCC-11-R. Put plainly: cell viability relative to DMSO control (fraction of DMSO control); higher = less cytotoxic, active = 0.8 or less. Conditions: 1 µM, 120 h. Summed up: as §1

Consider `CCN(c1cc(-c2ccc(CN3CCOCC3)cc2)cc(C(=O)NCc2c(C)cc(C)[nH]c2=O)c1C)C1CCOCC1`, for which the cell viability with Mel-DCC-11 is 1.12; in the test on NHEM-hTERT, 0.964.
The corresponding values for `O=C(CCBr)N1CCN(C(=O)CCBr)CC1` [Pipobroman] are 0.709 and 0.902.
For the molecule `COC(=O)N[C@H](C(=O)N1CC2(CC2)C[C@H]1c1ncc(-c2ccc3c(c2)C(F)(F)c2cc(-c4ccc5nc([C@@H]6[C@H]7CC[C@H](C7)N6C(=O)[C@@H](NC(=O)OC)C(C)C)[nH]c5c4)ccc2-3)[nH]1)C(C)C` [Ledipasvir], the cell viability with Mel-DCC-11 is 1.1; with NHEM-hTERT, 1.26; in the test with Mel-DCC-11-R (vemurafenib co-treatment 0 µM) it was 1.13; with Mel-DCC-11-R (vemurafenib co-treatment 8 µM) it was 0.51 (active).
The corresponding values for `N#CC1(c2ccc(NC(=O)c3cccnc3NCc3ccncc3)cc2)CCCC1` [Apatinib] are 1.03, 0.966, 1.14 and 1.13.
The corresponding values for `CCN(CC)C(=S)SSC(=S)N(CC)CC` [Disulfiram] are 0.0336 (active), 1.05, 0.442 (active) and 0.108 (active).
As to `O=C(/C=C/c1ccc(O)cc1)c1ccc(O)cc1O` [Isoliquiritigenin], the cell viability is 1.03 with Mel-DCC-11, 0.982 in the test with NHEM-hTERT, 0.834 in the test on Mel-DCC-11-R (vemurafenib co-treatment 0 µM) and 1.02 in the test with Mel-DCC-11-R (vemurafenib co-treatment 8 µM).
For `S=P(N1CC1)(N1CC1)N1CC1` [Triethylenethiophosphoramide], in that order: 0.825, 0.98, 0.91 and 0.932.
The corresponding values for `Cc1ccc(NC(=O)C2(c3ccc4c(c3)OC(F)(F)O4)CC2)nc1-c1cccc(C(=O)O)c1` [Lumacaftor] are 1.12, 0.997, 0.946 and 1.04.
Consider `CC1(C)[C@@H](O[C@H]2O[C@H](C(=O)O)[C@@H](O)[C@H](O)[C@H]2OC2O[C@H](C(=O)O)[C@@H](O)[C@H](O)[C@H]2O)CC[C@]2(C)[C@H]3C(=O)C=C4[C@@H]5C[C@@](C)(C(=O)O)CC[C@]5(C)CC[C@@]4(C)[C@]3(C)CC[C@@H]12` (some centres not stated) [Glycyrrhizin], for which the cell viability in the test with Mel-DCC-11 was 1.13; with NHEM-hTERT, 1.01; with Mel-DCC-11-R (vemurafenib co-treatment 0 µM) it was 1.06; in the test on Mel-DCC-11-R (vemurafenib co-treatment 8 µM), 1.19.
The corresponding values for `CC1(C)NC(=O)N(c2ccc([N+](=O)[O-])c(C(F)(F)F)c2)C1=O` [Nilutamide] are 1.09, 1.19, 1.03 and 0.997.
For `C[C@]12CC[C@H](O)CC1=CC[C@@H]1[C@@H]2CC[C@]2(C)C(c3cccnc3)=CC[C@@H]12` [Abiraterone], in that order: 1.28, 0.938, 1.07 and 1.16.
For `CCOc1cc2ncc(C#N)c(Nc3ccc(OCc4ccccn4)c(Cl)c3)c2cc1NC(=O)/C=C/CN(C)C` [Neratinib], in that order: 1.03, 0.732, 1.31 and 0.643 (active).
For the molecule `C[C@@H](Oc1cc(-c2cnn(C3CCNCC3)c2)cnc1N)c1c(Cl)ccc(F)c1Cl` [Crizotinib], the cell viability in the test on Mel-DCC-11 was 1.06; in the test on NHEM-hTERT, 0.986; with Mel-DCC-11-R (vemurafenib co-treatment 0 µM), 1.16; with Mel-DCC-11-R (vemurafenib co-treatment 8 µM) it was 0.825.
Regarding `O=S(=O)([O-])CCS.[Na+]` [Mesna], the cell viability in the test on Mel-DCC-11 is 1.18; in the test on NHEM-hTERT, 1.09; in the test on Mel-DCC-11-R (vemurafenib co-treatment 0 µM) it was 1.11; in the test with Mel-DCC-11-R (vemurafenib co-treatment 8 µM) it was 1.08.
For `CCC1=C[C@@H]2CN(C1)Cc1c([nH]c3ccccc13)[C@@](C(=O)OC)(c1cc3c(cc1OC)N(C)[C@H]1[C@@](O)(C(=O)OC)[C@H](OC(C)=O)[C@]4(CC)C=CCN5CC[C@]31[C@@H]54)C2.O=C(O)[C@H](O)[C@@H](O)C(=O)O.O=C(O)[C@H](O)[C@@H](O)C(=O)O` [Vinorelbine Tartrate], the cell viability was 0.78 in the test on Mel-DCC-11, 0.644 in the test with NHEM-hTERT, 1.04 in the test with Mel-DCC-11-R (vemurafenib co-treatment 0 µM) and 0.703 (active) in the test on Mel-DCC-11-R (vemurafenib co-treatment 8 µM).
For `CCN1CCN(Cc2ccc(Nc3ncc(F)c(-c4cc(F)c5nc(C)n(C(C)C)c5c4)n3)nc2)CC1.CS(=O)(=O)O` [abemaciclib mesylate], in that order: 0.731, 0.896, 1.8 and 0.723 (active).
For `CC(C)(O)CNc1nc(Nc2ccnc(C(F)(F)F)c2)nc(-c2cccc(C(F)(F)F)n2)n1` [Enasidenib], in that order: 0.875, 1.09, 1.3 and 0.834.
For `CC/C(=C(\c1ccccc1)c1ccc(OCCN(C)C)cc1)c1ccccc1.O=C(O)CC(O)(CC(=O)O)C(=O)O` [Tamoxifen Z-isomer citrate], in that order: 1.26, 0.977, 0.873 and 1.16.
Consider `CC(=O)O.CC(C)C[C@H](NC(=O)[C@@H](COC(C)(C)C)NC(=O)[C@H](Cc1ccc(O)cc1)NC(=O)[C@H](CO)NC(=O)[C@H](Cc1c[nH]c2ccccc12)NC(=O)[C@H](Cc1cnc[nH]1)NC(=O)[C@@H]1CCC(=O)N1)C(=O)N[C@@H](CCCN=C(N)N)C(=O)N1CCC[C@H]1C(=O)NNC(N)=O` [Goserelin acetate], for which the cell viability with Mel-DCC-11 is 1.22; in the test with NHEM-hTERT, 1.07; in the test on Mel-DCC-11-R (vemurafenib co-treatment 0 µM), 0.927; with Mel-DCC-11-R (vemurafenib co-treatment 8 µM) it was 1.13.
